Here are results for eight compounds from PubChem BioAssay (Tox21).

Experiment [1] is described as follows: qHTS RealTime-Glo MT Cell Viability Assay in HEK293 cells - 0 hour (AID 1224880). Note: top concentration of the series differs between compounds; nearly all actives have a fitted effect of over 45% in size. An outline of the steps:
(§1)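 Tox21 screen in HEK293 using RealTime-Glo MT chemistry, with cells and reagent co-dispensed. Luminescence proportional to viable cell number was captured at intervals during 40 h compound exposure at 37 C.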
In general terms: qHTS replaces the single test concentration by a dilution series.

Experiment [2] is described as follows: A CellTox Green Cytotoxicity Assay to monitor cytotoxicity in HEK293 cells - 32 hour (AID 1224881). Note: nearly all actives have a fitted effect of over 40% in size. Note: potency is the fitted concentration of half-maximal effect. An outline of the steps: (§2)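 Seeding of HEK293 cells together with cytotoxicity dye preceded a 5 h incubation at 37 C/5% CO2. Test compounds in DMSO were then added and fluorescence monitored across 40 h.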
Experiment [3] in a line: A CellTox Green Cytotoxicity Assay to monitor cytotoxicity in HepG2 cells - 0 hour (AID 1224882). Note: nearly all actives have a fitted effect of over 35% in size. Note: potency is the fitted concentration of half-maximal effect. In outline:
(§3)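 Nonlytic assay: viable cells exclude the dye, so fluorescence scales with cell death. HepG2 at 600 cells/well, compounds added after 5 h, signal read across 40 h.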

A short description of experiment [4]: A CellTox Green Cytotoxicity Assay to monitor cytotoxicity in HepG2 cells - 32 hour (AID 1224883). Note: nearly all actives have a fitted effect of over 50% in size. Note: potency is the fitted concentration of half-maximal effect. In outline: as §3
Experiment [5] is described as follows: A CellTox Green Cytotoxicity Assay to monitor cytotoxicity in HEK293 cells - 8 hour (AID 1224884). Note: nearly all actives have a fitted effect of over 35% in size. Note: potency is the fitted concentration of half-maximal effect. An outline of the steps: as §2
A short description of experiment [6]: qHTS RealTime-Glo MT Cell Viability Assay in HepG2 cells - 16 hour (AID 1224885). Note: nearly all actives have a fitted effect of over 50% in size. An outline of the steps: (§4)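 Compound treatment began 5 h after plating HepG2 cells (600/well) with NanoLuc luciferase and prosubstrate. Plates stayed at 37 C for 40 h; luminescence was captured at six time points, 0 h through 40 h.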
Experiment [7] is described as follows: qHTS RealTime-Glo MT Cell Viability Assay in HEK293 cells - 24 hour (AID 1224886). Note: top concentration of the series differs between compounds; nearly all actives have a fitted effect of over 50% in size. In outline: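 Quantitative high-throughput screen of the Tox21 10K library in HEK293: cells and RealTime-Glo reagents plated together, compound added at 5 h, luminescence monitored through 40 h at 37 C.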
Experiment [8] in a line: qHTS RealTime-Glo MT Cell Viability Assay in HEK293 cells - 8 hour (AID 1224887). Note: top concentration of the series differs between compounds; nearly all actives have a fitted effect of over 50% in size. An outline of the steps:
as §1

Experiment [9] is described as follows: A CellTox Green Cytotoxicity Assay to monitor cytotoxicity in HEK293 cells - 16 hour (AID 1224888). Note: nearly all actives have a fitted effect of over 35% in size. An outline of the steps:
as §2

Experiment [10] in a line: qHTS RealTime-Glo MT Cell Viability Assay in HepG2 cells - 0 hour (AID 1224889). Note: nearly all actives have a fitted effect of over 50% in size. An outline of the steps: as §4
Experiment [11] in a line: A CellTox Green Cytotoxicity Assay to monitor cytotoxicity in HepG2 cells - 8 hour (AID 1224890). Note: nearly all actives have a fitted effect of over 45% in size. Note: potency is the fitted concentration of half-maximal effect. An outline of the steps: as §3
Experiment [12] can be described thus: qHTS assay to identify small molecule antagonists of the estrogen receptor alpha (ER-alpha) signaling pathway using the BG1 cell line in the presence of 0.1 nM 17-beta-estradiol - cell viability counter screen (AID 1259241). Note: nearly all actives have a fitted effect of over 40% in size. An outline of the steps:
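CellTiter-Fluor read (30 min, 37C) on ER-alpha/ERE-luc VM7Luc4E2 cells; 22 hr compound treatment; agonist 0.1 nM E2 final; same-well multiplex.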

Experiment [13] in a line: qHTS assay to identify small molecule antagonists of the androgen receptor (AR) signaling pathway using the MDA cell line in the presence of 0.5 nM R1881 - cell viability counter screen (AID 1259242). Note: nearly all actives have a fitted effect of over 45% in size. An outline of the steps: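 R1881 at 0.5 nM final stimulated MDA-kb2 cells during 16 hr compound treatment at 37C. Cytotoxicity read: CellTiter-Fluor fluorescence after 30 min.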

Experiment [14] addresses Estrogen receptor (Homo sapiens) (UniProt P03372). The experiment can be described thus: qHTS assay to identify small molecule antagonists of the estrogen receptor alpha (ER-alpha) signaling pathway using the BG1 cell line in the presence of 0.1 nM 17-beta-estradiol (AID 1259244). Note: nearly all actives have a fitted effect of over 50% in size. In outline:
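VM7Luc4E2; 4xERE-luciferase; 0.1 nM E2 final; 22 h co-incubation, 37C; ONE-Glo luminescence after 30 min at room temperature.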

The nature of experiment [15]: qHTS assay to identify small molecule phospholipidosis (PLD) inducers (AID 1259344; active = well fitted curve in the direction sought with a large enough effect; an effect the other way counts as inactive or inconclusive). In outline: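 Quantitative HTS in HepG2: compound plus LipidTOX Red dye for 24 h, paraformaldehyde fixation with Hoechst 33342, widefield high-content imaging; amiodarone as positive and DMSO as negative control.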
The nature of experiment [16]: qHTS assay to identify small molecule HDAC inhibitors (AID 1259364).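 Note: wild-type HCT-116 cells with endogenous class I/II HDAC activity; top concentration of the series differs between compounds; nearly all actives have a fitted effect of over 45% in size.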 In outline: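 Relative class I and II HDAC activity is taken from the luminogenic signal in HCT-116 cells, with compound exposure 2 hr and reagent development 30 min at room temperature.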
Experiment [17] can be described thus: qHTS assay to identify small molecule HDAC inhibitors - cell viability counter screen (AID 1259365). An outline of the steps:
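To flag cytotoxic hits, 1,500 wild-type HCT-116 cells per well, plated the day before, receive test compounds for 2hr at 37 C before CellTiter-Glo reagent and a luminescence read.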

Experiment [18] can be described thus: qHTS assay to identify small molecule agonists of the sonic hedgehog signaling (Shh) pathway - cell viability counter screen (AID 1259366). Note: nearly all actives have a fitted effect of over 50% in size. In outline: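 Fluorescence from CellTiter-Fluor reports live cells in this counter screen. NIH/3T3-derived Gli1-Luc reporter cells receive test compounds for 24hr at 37C; reagent goes in at 23hr.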
A short description of experiment [19]: qHTS assay to identify small molecule antagonists of the sonic hedgehog signaling (Shh) pathway - cell viability counter screen (AID 1259367). Note: nearly all actives have a fitted effect of over 55% in size. An outline of the steps:
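Seed 3T3 Gli1-Luc cells at 2,000 per well; incubate 4 hr; add compound in DMSO, then conditioned medium; incubate at 37C with 5% CO2; add CellTiter-Fluor after 23 hr; read fluorescence 1 hr later.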

The target in experiment [20] is Androgen receptor (Homo sapiens) (UniProt P10275). Nature of the experiment: qHTS assay to identify small molecule antagonists of the androgen receptor (AR) signaling pathway using the MDA cell line in the presence of 0.5 nM R1881 (AID 1259243). Note: nearly all actives have a fitted effect of over 50% in size. An outline of the steps:
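We exposed MDA-kb2 cells to compounds under 0.5 nM R1881 stimulation for 16 hr at 37C and quantified MMTV-driven luciferase by luminescence.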

Molecules are shown by their SMILES. Several values for one entry are separate records, joined by “and”; a condition that tells them apart may be missing. Equal values may be shown once. Results filed as inconclusive are left out. Where a structure was tested more than once in an assay, its records may differ in their call. Activity calls are given as the source filed them. Unless noted, calls come from the whole dose curve; as a rule, active = well fitted curve in the direction sought with a large enough effect in the repeat runs; inconclusive = weak or mixed curves; inactive = no such curve, though single readings can be large; an effect the other way counts as inactive or inconclusive.

Estrogen receptor (Homo sapiens), sequence (P03372 whole entry, looked up): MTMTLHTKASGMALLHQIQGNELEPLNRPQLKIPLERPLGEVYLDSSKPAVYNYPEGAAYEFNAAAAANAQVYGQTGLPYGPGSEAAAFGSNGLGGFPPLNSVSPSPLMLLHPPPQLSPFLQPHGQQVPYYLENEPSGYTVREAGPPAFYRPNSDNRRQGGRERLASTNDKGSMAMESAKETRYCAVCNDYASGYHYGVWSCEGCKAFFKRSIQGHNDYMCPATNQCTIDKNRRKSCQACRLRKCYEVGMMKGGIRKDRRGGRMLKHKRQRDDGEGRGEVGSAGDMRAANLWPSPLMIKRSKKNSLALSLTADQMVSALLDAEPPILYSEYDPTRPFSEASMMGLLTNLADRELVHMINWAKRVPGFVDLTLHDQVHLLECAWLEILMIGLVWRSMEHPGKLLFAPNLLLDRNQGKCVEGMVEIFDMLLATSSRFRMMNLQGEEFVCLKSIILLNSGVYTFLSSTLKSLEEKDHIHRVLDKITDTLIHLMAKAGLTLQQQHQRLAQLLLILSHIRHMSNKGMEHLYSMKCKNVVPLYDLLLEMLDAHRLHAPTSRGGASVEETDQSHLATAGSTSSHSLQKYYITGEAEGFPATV
Androgen receptor (Homo sapiens), sequence (P10275 whole entry, looked up): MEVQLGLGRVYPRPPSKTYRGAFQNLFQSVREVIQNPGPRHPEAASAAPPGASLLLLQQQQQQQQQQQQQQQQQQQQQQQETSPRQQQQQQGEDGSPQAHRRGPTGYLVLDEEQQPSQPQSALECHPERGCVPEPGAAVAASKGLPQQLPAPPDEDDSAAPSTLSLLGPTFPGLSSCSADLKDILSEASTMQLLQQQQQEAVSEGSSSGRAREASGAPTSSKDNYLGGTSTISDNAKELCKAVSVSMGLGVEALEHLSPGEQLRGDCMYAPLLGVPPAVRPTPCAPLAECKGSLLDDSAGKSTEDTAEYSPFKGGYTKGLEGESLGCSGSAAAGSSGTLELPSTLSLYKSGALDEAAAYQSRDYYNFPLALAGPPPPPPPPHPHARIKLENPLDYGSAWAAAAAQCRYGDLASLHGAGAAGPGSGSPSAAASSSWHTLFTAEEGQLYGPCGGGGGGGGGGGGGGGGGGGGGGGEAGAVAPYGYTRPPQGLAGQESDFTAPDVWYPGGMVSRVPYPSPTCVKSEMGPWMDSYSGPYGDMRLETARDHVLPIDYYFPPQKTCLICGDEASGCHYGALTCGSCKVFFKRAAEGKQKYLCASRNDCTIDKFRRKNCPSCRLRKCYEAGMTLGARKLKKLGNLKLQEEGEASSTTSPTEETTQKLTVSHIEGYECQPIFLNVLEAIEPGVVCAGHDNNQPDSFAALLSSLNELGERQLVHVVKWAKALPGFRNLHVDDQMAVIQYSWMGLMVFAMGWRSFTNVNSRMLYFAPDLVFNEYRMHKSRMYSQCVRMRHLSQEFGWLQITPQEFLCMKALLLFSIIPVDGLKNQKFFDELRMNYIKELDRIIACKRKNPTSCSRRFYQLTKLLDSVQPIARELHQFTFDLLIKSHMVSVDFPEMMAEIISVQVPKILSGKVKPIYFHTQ

Turning to `C[C@H]1C(=O)O[C@@H]2CCN3CC=C(COC(=O)[C@](C)(O)[C@]1(C)O)[C@H]23`, the outcome in experiment [1], in experiment [6], in [7], in [8], in [10] and in experiment [12] was inactive. The result in experiment [13] and in experiment [17] was inactive. For the same compound, the Potency result in experiment [2], in experiment [3], in experiment [4], in [5], in experiment [9] and in [11] was “inactive” in each case. In addition, the Potency result in experiment [14], in experiment [15], in experiment [16], in experiment [18] and in experiment [19] was “inactive” throughout.

With `CC(C)c1cccc(C(C)C)c1O`, the compound was classed as inactive in experiment [1], in [6], in experiment [7], in [8], in [10] and in [12]. Moreover, the result in experiment [13] and in experiment [17] was inactive. In addition, the Potency in experiment [2] is 24.5 µM (active) and 43.6 µM (active) and inactive; in experiment [3] it was “inactive and 43.6 µM (active)”; in experiment [4], 43.6 µM (active) and inactive; in experiment [5], “inactive and 43.6 µM (active)”; in [11] it was 43.6 µM (active) and inactive. For the same compound, the Potency result in [20], in experiment [14], in experiment [15], in [16], in experiment [18] and in [19] was “inactive” each time.

With `CCCCCCCCCCCCCCCCCC(=O)O`, the compound was classed as inactive in [1], in experiment [6], in experiment [7], in experiment [8], in experiment [10] and in experiment [12]. For the same compound, the result in experiment [13] and in experiment [17] was inactive. Besides, the Potency result in [2], in experiment [3], in experiment [4], in [5], in experiment [9] and in [11] was “inactive” each time. In addition, the Potency result in [16], in experiment [18] and in [19] was “inactive” throughout.

On to `COP(=S)(OC)SCN1C(=O)c2ccccc2C1=O`, for which the outcome in [1], in experiment [6], in [7], in experiment [8], in [10] and in experiment [12] was inactive. The outcome in [13] and in [17] was inactive. Further, the Potency result in experiment [2], in experiment [3], in experiment [4], in experiment [5], in experiment [9] and in experiment [11] was “inactive” throughout. Further, the Potency result in experiment [15], in experiment [16], in experiment [18] and in [19] was “inactive” in each case.

In the case of `CNC(=O)O/N=C/C(C)(C)S(C)=O` (stereo unspecified), the result in experiment [1], in experiment [6], in experiment [7], in experiment [8], in [10] and in experiment [12] was inactive. Besides, the result in experiment [13] was inactive. Moreover, the Potency result in experiment [2], in experiment [3], in experiment [4], in [5], in [9] and in experiment [11] was “inactive” each time. In addition, the Potency result in experiment [14], in [16], in experiment [18] and in experiment [19] was “inactive” throughout.

Regarding `N#Cc1ccccn1`, the result in [1], in [6], in experiment [7], in experiment [8], in experiment [10] and in experiment [12] was inactive. Besides, the outcome in experiment [13] and in experiment [17] was inactive. The Potency result in [2], in [3], in experiment [4], in experiment [5], in experiment [9] and in experiment [11] was “inactive” in each case. Besides, the Potency result in [14], in [16], in experiment [18] and in experiment [19] was “inactive” each time.

For `CCOc1ccc(N)cc1`, the call in experiment [1], in experiment [6], in experiment [7], in experiment [8], in experiment [10] and in [12] was inactive. Moreover, the result in experiment [13] was inactive. Also, the Potency result in experiment [2], in experiment [3], in [4], in experiment [5], in experiment [9] and in experiment [11] was “inactive” each time. The Potency entry in experiment [14], in experiment [16], in experiment [18] and in [19] was “inactive” in each case.

For `Nc1cc(Cl)cc(Cl)c1`, the result in [1], in experiment [6], in experiment [7], in experiment [8], in [10] and in experiment [12] was inactive. Also, the outcome in experiment [13] was inactive. Moreover, the Potency entry in experiment [2], in experiment [3], in experiment [4], in experiment [5], in experiment [9] and in experiment [11] was “inactive” each time. Besides, the Potency entry in experiment [16], in experiment [18] and in [19] was “inactive” in each case.
